Experimental data taken from PubChem BioAssay (Tox21).
Inconclusive results are not listed. Active and inactive are the calls of the source. Unless noted, calls come from the whole dose curve; as a rule, active = well fitted curve in the direction sought with a large enough effect in the repeat runs; inconclusive = weak or mixed curves; inactive = no such curve, though single readings can be large; an effect the other way counts as inactive or inconclusive.

Columns and labels:
[1] = qHTS assay to identify small molecule antagonists of the progesterone receptor (PR) signaling pathway - cell viability counter screen (AID 1346798); note: nearly all actives have a fitted effect of over 50% in size; note: potency is the fitted concentration of half-maximal effect
Summary of the method: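 PR-UAS-bla HEK293T cells, 3,000/well in 2% charcoal-stripped FBS medium, dosed with compounds plus R5020 agonist and incubated 16 h at 37C. Viability then measured in the same wells by CellTiter-Glo luminescence after 30 min at RT.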

[2] = qHTS assay to identify small molecule antagonists of the TGF-beta/Smad signaling pathway - cell viability counter screen (AID 1346824); note: nearly all actives have a fitted effect of over 50% in size; note: potency is the fitted concentration of half-maximal effect
Summary of the method: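 SBE-bla HEK 293T cells, incubated overnight, then compound plus 0.25 ng/mL TGF-beta1 (stock added) for 5 hr at 37 C. Viability was read in the same wells by CellTiter-Glo luminescence after 30 min at room temperature.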

[3] = qHTS assay to identify small molecule agonists of the TGF-beta/Smad signaling pathway - cell viability counter screen (AID 1346829); note: nearly all actives have a fitted effect of over 45% in size; note: potency is the fitted concentration of half-maximal effect
Summary of the method: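 HEK 293T SBE-bla line, 5 hr compound exposure at 37 C, multiplexed CellTiter-Glo viability read by luminescence.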

[4] = target: Thyrotropin-releasing hormone receptor (Homo sapiens) (UniProt P34981); assay: qHTS assay to identify small molecule antagonists of the thyrotropin-releasing hormone receptor (TRHR) signaling pathway (AID 1346877; active = well fitted inhibition curve with a large enough effect in the repeat runs, not every such curve was filed as active; note: series mostly up to about 51 µM; % is set by controls: 0 for no effect and ±100 for the full control effect)
Sequence of Thyrotropin-releasing hormone receptor (Homo sapiens) (P34981 whole entry, looked up): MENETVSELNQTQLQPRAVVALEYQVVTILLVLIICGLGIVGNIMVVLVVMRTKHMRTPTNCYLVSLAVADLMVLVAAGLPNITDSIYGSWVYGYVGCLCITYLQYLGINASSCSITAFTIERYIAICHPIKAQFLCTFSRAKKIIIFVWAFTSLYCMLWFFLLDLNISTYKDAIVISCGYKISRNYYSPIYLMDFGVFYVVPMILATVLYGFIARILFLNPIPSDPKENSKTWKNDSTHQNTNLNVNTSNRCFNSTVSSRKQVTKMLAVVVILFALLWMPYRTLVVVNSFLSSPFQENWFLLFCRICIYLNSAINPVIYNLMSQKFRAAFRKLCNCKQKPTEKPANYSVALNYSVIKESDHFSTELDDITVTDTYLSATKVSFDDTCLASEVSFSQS
Summary of the method: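 Human TRHR in HEK293 cells; inhibition of the intracellular calcium rise triggered by 1 nM TRH was followed by fluorescence over 3 min. Compounds were run at 15 concentrations, three replicates each.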

[5] = target: Thyrotropin-releasing hormone receptor (Homo sapiens) (UniProt P34981); assay: qHTS assay to identify small molecule agonists of the thyrotropin-releasing hormone receptor (TRHR) signaling pathway (AID 1346891; calls by dose curve; note: potency is the fitted concentration of half-maximal effect; for activation: series mostly up to about 58 µM; % is set by controls: 0 for no effect and ±100 for the full control effect)
Summary of the method: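 HEK293 cells expressing TRHR plated 18 h at 37 C/5% CO2, calcium dye-loaded 2 h at 37 C, then compound added (agonist mode); kinetic calcium fluorescence read 3 min at 1 s intervals; 15 concentrations in triplicate.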

[6] = Caspase-3/7 induction in HepG2 cells by small molecules, qHTS assay (AID 1346978); note: nearly all actives have a fitted effect of over 15% in size; note: potency is the fitted concentration of half-maximal effect
Summary of the method: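 Wild-type HepG2 cells, 2,000/well, settled 5 hr at 37 C and 5% CO2, then compound-treated for 17 hr; caspase-3/7 activity read by luminescent Caspase-Glo 3/7 after 30 min at room temperature.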

[7] = Caspase-3/7 induction in CHO-K1 cells by small molecules, qHTS assay (AID 1346980); note: nearly all actives have a fitted effect of over 15% in size; note: potency is the fitted concentration of half-maximal effect
Summary of the method: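 Wild-type CHO-K1 cells exposed to compounds for 17hr at 37 C, 5% CO2. Caspase-3/7 activity then measured by Caspase-Glo 3/7 luminescence after 30min at room temperature.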

[8] = target: Nuclear receptor subfamily 1 group I member 2 (Homo sapiens) (UniProt O75469); assay: CYP3A4 induction through human pregnane X receptor (PXR) by small molecules, qHTS assay (AID 1346984); note: % is set by controls: 0 for no effect and ±100 for the full control effect; nearly all actives have a fitted effect of over 40% in size
Sequence of Nuclear receptor subfamily 1 group I member 2 (Homo sapiens) (O75469 whole entry, looked up): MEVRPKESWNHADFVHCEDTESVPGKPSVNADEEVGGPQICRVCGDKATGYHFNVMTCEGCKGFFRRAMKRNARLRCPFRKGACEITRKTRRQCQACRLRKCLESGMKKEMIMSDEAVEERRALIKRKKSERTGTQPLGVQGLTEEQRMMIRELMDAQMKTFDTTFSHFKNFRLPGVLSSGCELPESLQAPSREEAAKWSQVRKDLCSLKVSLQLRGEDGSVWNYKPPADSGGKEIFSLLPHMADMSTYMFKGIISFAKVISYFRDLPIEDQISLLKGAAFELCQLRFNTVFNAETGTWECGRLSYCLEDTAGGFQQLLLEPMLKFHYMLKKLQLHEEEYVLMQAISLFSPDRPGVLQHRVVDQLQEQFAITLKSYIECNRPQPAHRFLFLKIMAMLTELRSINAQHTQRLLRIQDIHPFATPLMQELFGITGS
Summary of the method: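 Human PXR activation is tracked via CYP3A4 promoter-luciferase in DPX-2 (HepG2) cells. Compounds treat cells for 24hr at 37C, and luminescence is read after One-Glo.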

[9] = target: Nuclear receptor subfamily 1 group I member 2 (Homo sapiens) (UniProt O75469); assay: Human pregnane X receptor (PXR) activation by small molecules, qHTS assay (AID 1346985); note: % is set by controls: 0 for no effect and ±100 for the full control effect; nearly all actives have a fitted effect of over 40% in size
Summary of the method: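 DPX-2 cells (HepG2 co-transfected with a PXR response element and a CYP3A4-promoter luciferase construct) were seeded at 2,000 per well, rested 5 hr at 37C, then exposed to DMSO-dissolved compounds for 24 hr. Activation was read as luciferase luminescence.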

[10] = target: Cytochrome P450 2D6 (Homo sapiens) (UniProt P10635); assay: Cytochrome P450 Family 2 Subfamily D Member 6 (CYP2D6) small molecule antagonists: luciferase reporter qHTS assay (AID 1671196); note: nearly all actives have a fitted effect of over 50% in size; note: potency is the fitted concentration of half-maximal effect
Sequence of Cytochrome P450 2D6 (Homo sapiens) (P10635 whole entry, looked up): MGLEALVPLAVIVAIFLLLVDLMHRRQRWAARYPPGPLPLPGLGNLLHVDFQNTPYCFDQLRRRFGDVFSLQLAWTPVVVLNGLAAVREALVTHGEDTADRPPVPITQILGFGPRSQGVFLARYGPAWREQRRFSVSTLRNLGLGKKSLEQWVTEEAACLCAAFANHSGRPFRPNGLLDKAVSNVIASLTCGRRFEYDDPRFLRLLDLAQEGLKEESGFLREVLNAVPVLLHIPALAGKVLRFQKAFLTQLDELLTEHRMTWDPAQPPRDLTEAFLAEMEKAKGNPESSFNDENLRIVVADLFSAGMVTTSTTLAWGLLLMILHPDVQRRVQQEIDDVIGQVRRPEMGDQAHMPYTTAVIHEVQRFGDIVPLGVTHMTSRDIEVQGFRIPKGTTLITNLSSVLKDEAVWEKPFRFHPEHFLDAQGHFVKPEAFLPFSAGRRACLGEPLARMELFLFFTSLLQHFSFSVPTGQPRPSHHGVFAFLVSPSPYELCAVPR
Summary of the method: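 Quantitative HTS of Tox21 chemicals against CYP2D6 using a luminescent proluciferin substrate. After NADPH addition, 1 h room-temperature reaction; luminescence recorded 20 min post detection reagent.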

[11] = target: Cytochrome P450 2C19 (Homo sapiens) (UniProt P33261); assay: Cytochrome P450 Family 2 Subfamily C Member 19 (CYP2C19) small molecule antagonists: luciferase reporter qHTS assay (AID 1671197); note: nearly all actives have a fitted effect of over 65% in size; note: potency is the fitted concentration of half-maximal effect
Sequence of Cytochrome P450 2C19 (Homo sapiens) (P33261 whole entry, looked up): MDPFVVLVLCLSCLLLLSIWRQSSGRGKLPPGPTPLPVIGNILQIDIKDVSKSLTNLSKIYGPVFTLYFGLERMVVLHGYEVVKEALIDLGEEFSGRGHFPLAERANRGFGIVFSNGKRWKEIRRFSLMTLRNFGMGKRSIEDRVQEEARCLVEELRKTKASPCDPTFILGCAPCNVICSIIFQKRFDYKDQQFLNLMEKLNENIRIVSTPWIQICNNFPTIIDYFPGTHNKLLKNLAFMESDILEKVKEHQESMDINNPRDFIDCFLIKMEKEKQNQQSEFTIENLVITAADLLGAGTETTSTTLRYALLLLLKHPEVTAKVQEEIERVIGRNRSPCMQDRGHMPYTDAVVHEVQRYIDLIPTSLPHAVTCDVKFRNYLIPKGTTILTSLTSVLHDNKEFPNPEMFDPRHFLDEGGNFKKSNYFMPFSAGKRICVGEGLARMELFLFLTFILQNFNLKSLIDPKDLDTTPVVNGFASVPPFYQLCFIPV
Summary of the method: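 First, compounds are pinned into enzyme-substrate mix and held 10 min at room temperature. Second, NADPH regeneration solution is added and plates incubate 1 h at 37C. Third, detection reagent is added and luminescence read after 20 min.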

[12] = qHTS assay to identify small molecule agonists of the progesterone receptor (PR) signaling pathway - cell viability counter screen (AID 1346799; calls by dose curve; note: potency is the fitted concentration of half-maximal effect; nearly all actives have a fitted effect of over 45% in size)
Summary of the method: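 Counter screen in the PR-UAS-bla HEK293T wells (2% charcoal-stripped FBS, 16 h compound exposure at 37 C) after the bla read. CellTiter-Glo added, 30 min at room temperature, luminescence read as cell viability.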

[13] = Human pregnane X receptor (PXR) small molecule agonists, qHTS cell viability counter screen (AID 1346977); note: nearly all actives have a fitted effect of over 50% in size; note: potency is the fitted concentration of half-maximal effect
Summary of the method: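 PXR-Luc HepG2 cells (2,000/well, 5% charcoal-stripped FBS) preincubated 5 hr, then exposed to compounds 24 hr at 37 C. Viability read in the same wells by CellTiter-Fluor fluorescence, reagent added at 23 hr, 1 hr incubation.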

[14] = Caspase-3/7 induction in CHO-K1 cells by small molecules, qHTS cell viability counter screen (AID 1346979); note: nearly all actives have a fitted effect of over 35% in size; note: potency is the fitted concentration of half-maximal effect
Summary of the method: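 Wild-type CHO-K1 cells (1,500/well) treated with compound after 5 h plating; after 16 h at 37C, viability read as CellTiter-Fluor fluorescence following 1 h reagent incubation, in the same wells as the caspase read.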

[15] = Caspase-3/7 induction in HepG2 cells by small molecules, qHTS cell viability counter screen (AID 1346981); note: nearly all actives have a fitted effect of over 30% in size; note: potency is the fitted concentration of half-maximal effect
Summary of the method: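 The parent HepG2 line is plated at 2,000 cells per well and rested 5 hr before compound pinning from DMSO stocks. Following a 16-hr treatment at 37 C, a fluorogenic live-cell substrate (CellTiter-Fluor) reports viability after 1 hr.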

[16] = target: Nuclear receptor subfamily 1 group I member 2 (Homo sapiens) (UniProt O75469); assay: Human pregnane X receptor (PXR) small molecule agonists, qHTS assay (AID 1346982); note: nearly all actives have a fitted effect of over 35% in size; note: potency is the fitted concentration of half-maximal effect; for activation: % is set by controls: 0 for no effect and ±100 for the full control effect
Summary of the method: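 After plating in 5% charcoal-stripped FBS and a 5 hr rest, PXR-Luc HepG2 cells received compounds in DMSO. Following 24 hr at 37 C, ONE-Glo was added and light output read.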

[17] = qHTS assay to identify small molecule agonists of the TGF-beta/Smad signaling pathway (AID 1346859; active = well fitted activation curve with a large enough effect in the signal ratio in the repeat runs, not every such curve was filed as active; the % refers to the signal ratio; note: series mostly up to about 77 µM; % is set by controls: 0 for no effect and ±100 for the full control effect)
Summary of the method: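 SBE-bla HEK293T cells plated overnight, then compound exposure for 5 h at 37 C. Beta-lactamase reporter read with LiveBLAzer B/G FRET substrate after 2 h at room temperature, fluorescence at 405 nm excitation, 460/530 nm emission.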

[18] = target: Nuclear receptor subfamily 1 group I member 2 (Rattus norvegicus) (UniProt Q9R1A7); assay: Rat pregnane X receptor (rPXR) activation by small molecules, qHTS assay (AID 1346983); conditions: rPXR luciferase reporter cells, One-Glo luminescence, 24 h; max activation: stronger effect = higher value; note: % is set by controls: 0 for no effect and ±100 for the full control effect; nearly all actives have a fitted effect of over 20% in size
Sequence of Nuclear receptor subfamily 1 group I member 2 (Rattus norvegicus) (Q9R1A7 whole entry, looked up): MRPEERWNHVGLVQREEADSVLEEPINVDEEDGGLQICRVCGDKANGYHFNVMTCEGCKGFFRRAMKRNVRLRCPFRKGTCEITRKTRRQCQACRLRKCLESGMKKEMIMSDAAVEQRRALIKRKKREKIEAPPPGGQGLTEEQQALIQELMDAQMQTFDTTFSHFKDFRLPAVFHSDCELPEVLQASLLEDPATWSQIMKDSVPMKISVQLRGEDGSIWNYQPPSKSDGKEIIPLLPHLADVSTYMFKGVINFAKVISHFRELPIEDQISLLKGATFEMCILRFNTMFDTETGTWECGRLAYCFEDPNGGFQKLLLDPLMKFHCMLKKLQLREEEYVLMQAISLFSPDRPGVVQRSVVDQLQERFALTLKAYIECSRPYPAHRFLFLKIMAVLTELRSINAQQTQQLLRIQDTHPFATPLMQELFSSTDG
Summary of the method: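 Cell-based rPXR activation assay: rPXR cells, 2,000 per well, rested 5hr at 37 C, then exposed to compounds in DMSO for 24 hr at 37 C. Luciferase activity read by One-Glo luminescence after 30 min at room temperature.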

CCCC(=O)OC[C@@H](OC(=O)CCC)[C@@H](OC(=O)CCC)[C@H](Cn1c2nc(=O)[nH]c(=O)c-2nc2cc(C)c(C)cc21)OC(=O)CCC
inactive: Potency [1] | Potency [2] | Potency [3] | Potency [4] | Potency [6] | Potency [7] | Potency [8] | Potency [9]
active: Potency [5] 13.5 µM | Potency [10] 8.71 µM | Potency [11] 8.71 µM

[Cl][Bi]([Cl])([c]1ccccc1)([c]1ccccc1)[c]1ccccc1
inactive: Potency [6] | Potency [7]
active: Potency [1] 3.05 µM | Potency [12] 1.71 µM | Potency [13] 3.83 µM | Potency [14] 3.05 µM | Potency [15] 68.2 µM | Potency [16] 0.483 µM | Potency [10] 6.29 µM | Potency [11] 0.445 µM

O=C(Nc1cccc(Cl)c1)OCC#CCCl
inactive: Potency [2] | Potency [3] | Potency [4] | Potency [5] | Potency [6] | Potency [7]
active: Potency [1] 54.5 µM | Potency [15] 27.3 µM | Potency [16] 13.7 µM | Potency [10] 39.9 µM | Potency [11] 8.94 µM

CCCCCCCC[N+](CCCCCCCC)(CCCCCCCC)CCCCCCCC
active: Potency [1] 30.6 µM | Potency [2] 48.9 µM | Potency [3] 43.6 µM | Potency [13] 5.44 µM | Potency [6] 15.3 µM | Potency [14] 8.62 µM | Potency [15] 21.6 µM | Potency [16] 3.06 µM | Potency [10] 0.563 µM | Potency [11] 22.4 µM
inactive: Potency [4] | Potency [5]

CCN(CC)CCCC(C)Nc1c2ccc(Cl)cc2nc2ccc(OC)cc12 (stereo not drawn)
active: Potency [1] 13.3 µM | Potency [6] 29.8 µM | Potency [16] 5.96 µM
inactive: Potency [2] | Potency [3] | Potency [4] | Potency [8] | Potency [9] | Potency [11]

Clc1ccc2n[nH]nc2c1
inactive: Potency [1] | Potency [2] | Potency [3] | Potency [17] | Potency [4] | Potency [5] | Potency [13] | Potency [6] | Potency [7] | Potency [15] | Potency [16] | Potency [10] | Potency [11]

O=C1C=CC(=O)N1
active: Potency [1] 55.9 µM | Potency [12] 62.8 µM | Potency [14] 5.59 µM
inactive: Potency [17] | Potency [4] | Potency [5] | Potency [6] | Potency [7] | Potency [16] | Potency [10]

CCCCCOC(=O)CCCC
inactive: Potency [1] | Potency [3] | Potency [17] | Potency [4] | Potency [5] | Potency [13] | Potency [6] | Potency [14] | Potency [7] | Potency [15] | Potency [16] | Potency [10] | Potency [11]

CCCCCCCCCCCCCC[P+](CCCC)(CCCC)CCCC (tested in a mixture with another compound)
inactive: Potency [4] | Potency [5] | Potency [7]
active: Potency [1] 30.8 µM | Potency [3] 31.1 µM | Potency [13] 12.3 µM | Potency [6] 27.5 µM | Potency [15] 24.5 µM | Potency [16] 7.74 µM | Potency [10] 0.113 µM | Potency [11] 17.9 µM

CCN(CC)CCNC(=O)c1c(C)[nH]c(/C=C2\C(=O)Nc3ccc(F)cc32)c1C
active: Potency [1] 11.9 µM | Potency [6] 26.6 µM | Potency [14] 13.3 µM | Potency [15] 10.6 µM
inactive: Potency [3] | Potency [17] | Potency [4] | Potency [5] | Potency [7] | max activation [18] -11.9%

C=CC(=O)OCCn1c(=O)n(CCOC(=O)C=C)c(=O)n(CCOC(=O)C=C)c1=O
inactive: Potency [2] | Potency [4] | Potency [5] | Potency [10]
active: Potency [1] 21.7 µM | Potency [13] 27.3 µM | Potency [6] 24.3 µM | Potency [14] 4.33 µM | Potency [7] 2.43 µM | Potency [15] 27.3 µM | Potency [16] 8.63 µM | Potency [11] 2.83 µM

CCCCCCCCCCCCc1ccc(O)cc1
active: Potency [1] 54.5 µM | Potency [12] 30.6 µM | Potency [3] 49 µM | Potency [13] 30.6 µM | Potency [6] 61.1 µM | Potency [14] 43.3 µM | Potency [7] 54.5 µM | Potency [15] 61.1 µM | Potency [16] 9.69 µM | Potency [11] 1.59 µM
inactive: Potency [10]

CC/C(=C(\c1ccc(O)cc1)c1ccc(OCCN(C)C)cc1)c1ccccc1
inactive: Potency [5]
active: Potency [1] 27.4 µM | Potency [12] 27.4 µM | Potency [2] 61.8 µM | Potency [3] 55.1 µM | Potency [13] 19.4 µM | Potency [6] 34.4 µM | Potency [14] 34.4 µM | Potency [15] 43.4 µM | Potency [16] 6.87 µM | Potency [10] 40 µM | Potency [11] 44.9 µM

OC1(c2ccc(Cl)c(C(F)(F)F)c2)CCN(CCCC(c2ccc(F)cc2)c2ccc(F)cc2)CC1
inactive: Potency [4]
active: Potency [1] 13.3 µM | Potency [3] 19 µM | Potency [13] 10.6 µM | Potency [6] 13.3 µM | Potency [15] 18.8 µM | Potency [10] 4.9 µM | Potency [11] 15.5 µM
